22 compounds from PubChem BioAssay (NCATS) can be followed below.

Structures are written as SMILES. Starred links: 1 amine or outer side, 2 acyl side, 3 side chain; linkers in the order of their positions; H or OH if unused. Positions of bridges follow the written chain, without caps; N, C: chain ends. Non-standard residues stand in square brackets, D forms with d. Residues, ends and D or L forms follow the SMILES beside them. *: point of attachment. X2 = NC1=C[C@@H](O)C[C@H]([C@H](N[*:1])C(=O)[*:2])N1; ΔAla(3-NHCONH2) = NC(=O)NC=C(N)C(=O)O; β3hOrn = NCCC[C@H](N)CC(=O)*; Dap = NC[C@H](N)C(=O)O

The assay can be described thus: qHTS profiling of the MIPE4 collection as inhibitors of Plasmodium falciparum (HB3) proliferation (AID 743347).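 Also: plate controls were DMSO vehicle wells for no effect and artemisinin wells for full effect.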 The settings on record: P. falciparum HB3 in erythrocytes, SYBR Green DNA, 72 h; at 28.5 µM (top of the series). From the text:
Plasmodium falciparum is a virulent malarial parasite that kills 1-2 million people worldwide each year. Transmitted by mosquitoes, the sporozoite form of the parasite enters the blood stream to infect hepatocytes, where they become merozoites that infect red blood cells (erythrocytes). Within erythrocytes, merozoites begin a […] cycle of growth and division, after which the parasite is released to infect new red blood cells. Gametocytes, which form within erythrocytes as well, circulate in the bloodstream and are ingested by the mosquito, thereby completing the life cycle. To profile malarial isolates for differential chemical responses and to identify inhibitors of malarial growth, an assay that measures P. falciparum growth and replication within erythrocytes was employed. This assay uses a DNA binding fluorescent dye (SYBR Green) to detect parasite DNA following cell lysis. Because mature erythrocytes lack DNA, only Plasmodium-derived DNA is detected.
The SYBR Green viability assay was adapted from a method described previously (Plouffe et al., 2008). For screening 3 ul culture medium was dispensed into 1536 well black clear bottom plates (Aurora Biotechnologies) using a Multidrop Combi (Thermo Fisher Scientific Inc.), 23 nL compounds in DMSO were added by a pin tool (Kalypsys), and 5 ul of erythrocytes infected with P. falciparum (0.3% parasitemia, 2.5% hematocrit final concentration) were added. The plates were incubated at 37 C in a humidified incubator in 5% CO2 for 72 h, and 2 ul lysis buffer (20 mM Tris HCl, 10 mM EDTA, 0.16% saponin, 1.6% triton X, 10X SYBR Green I supplied as 10,000X […] by Invitrogen) was added to each well. The plates were mixed for 25 sec with gentle shaking and incubated overnight at room temperature in the dark. The following morning, fluorescence intensity at 485(14) nm excitation and 535(25) nm emission wavelengths was measured on an EnVision (Perkin Elmer) plate reader. Plate reads were normalized relative to the control inhibitor (0.29 uM artemisinin) and vehicle (DMSO) wells present on each plate and then corrected by an algorithm using vehicle-only control plates at the beginning and end of the compound plate stack.
On the technique in general: In qHTS, concentration-response curves come from the screen itself.
Take `COc1ccc(S(=O)(=O)N(CCO)c2ccccc2CN(C)CC=Cc2ccc(Cl)cc2)cc1`: the growth, % of control was 9.71%.
The figure for `CC1(C)O[C@@H]2[C@H]3OC(C)(C)O[C@]3(COS(N)(=O)=O)OC[C@H]2O1` is 59.9%; for `COC1=C2C[C@H](C)C[C@H](OC)[C@@H](O)[C@@H](C)C=C(C)[C@H](OC(N)=O)[C@@H](OC)C=CC=C(C)C(=O)NC(=CC1=O)C2=O` it is 2.93%.
The result for `CC(=O)NCC1CN(c2ccc(N3CCOCC3)c(F)c2)C(=O)O1` (configuration not stated) reads 99%; that for `CCOc1ccc(F)cc1C1(O)C(N)=Nc2ccc(Cl)cc21` (configuration not stated), 5.81%.
In turn, `CC(C)(C)OC(=O)N[C@@H](Cc1ccc(O[S+](=O)([O-])c2cccc3cnccc23)cc1)C(=O)Nc1ccc(-c2ccccc2)cc1` came in with a growth, % of control of 4.11%.
The result for `C[C@H]1CCN(C(=O)CC#N)C[C@H]1N(C)c1ncnc2[nH]ccc12` reads 114%.
As for `CO[C@H]1C=CO[C@@]2(C)Oc3c(C)c(O)c4c(O)c(c(C=NN5CCN(C)CC5)c(O)c4c3C2=O)NC(=O)C(C)=CC=CC(C)[C@H](O)[C@@H](C)[C@@H](O)[C@@H](C)[C@@H](OC(C)=O)[C@H]1C` (some centres not stated), the growth, % of control was 6.73%.
In turn, `CC(C)=CCCC(C)=CCNCCNC1C2CC3CC(C2)CC1C3` (configuration not stated) had a growth, % of control of 2.71%.
The figure for `COc1cc(C)c2c(Oc3cccc(C(F)(F)F)c3)c(OC)cc(NCCCC(C)N)c2n1` (configuration not stated) is 2.71%; for `CN([C@@H](Cc1ccc(O[S+](=O)([O-])c2cccc3cnccc23)cc1)C(=O)N1CCN(C(=O)OCc2ccccc2)CC1)[S+](=O)([O-])c1cccc2cnccc12` it is 8.42%; for `NCCC[C@H](N)CC(=O)N[C@H]1CNC(=O)[C@H]([C@H]2C[C@H](O)C=C(N)N2)NC(=O)C(=CNC(N)=O)NC(=O)[C@H](CO)NC(=O)[C@H](CO)NC1=O` (β3hOrn-[Dap]SS[ΔAla(3-NHCONH2)][X2]; lactam 1-C) it is 100%.
For `O=CN(O)CCCP(=O)(O)O`, the growth, % of control was 9.42%.
`CN(C(=O)OC(C)(C)C)[C@@H](Cc1ccc(O[S+](=O)([O-])c2cccc3cnccc23)cc1)C(=O)N1CCN(C(=O)OCc2ccccc2)CC1`: the growth, % of control was found to be 8.16%.
The result for `C[C@H]1C[C@H]2C3CCC4=CC(=O)C=C[C@@]4(C)[C@@]3(Cl)[C@@H](O)CC2(C)[C@@]1(OC(=O)c1ccco1)C(=O)CCl` (some centres not stated) reads 5.44%; that for `C[C@H]1Cc2c([nH]c3cc(Cl)c(F)cc23)[C@@]2(N1)C(=O)Nc1ccc(Cl)cc12`, 7.99%.
`C[C@]1(COc2ccc(N3CCC(Oc4ccc(OC(F)(F)F)cc4)CC3)cc2)Cn2cc([N+](=O)[O-])nc2O1`: the growth, % of control was 88.7%.
The figure for `Cc1nc2c(C#N)cccc2n1-c1ccc(C(=O)NC2CC2)s1` is 4.26%; for `CN(C)CCC=C1c2ccccc2COc2ccccc21` it is 96.7%.
The result for `CCCC[C@@H]1C[C@@H](C(=O)NC([C@H](C)Cl)[C@H]2O[C@H](S)[C@H](O)[C@@H](O)[C@@H]2O)N(C)C1` (some centres not stated) reads 52.4%; that for `CN[C@@H]1[C@@H](O[C@H]2[C@H](O[C@H]3[C@H](O)[C@@H](O)[C@H](N=C(N)N)[C@@H](O)[C@H]3N=C(N)N)O[C@@H](C)[C@]2(O)C=O)O[C@@H](CO)[C@H](O)[C@H]1O`, 86.4%.
`CCN(CC)CCOc1ccc2c(=O)c3ccc(Cl)cc3n(CCN(CC)CC)c2c1` showed a growth, % of control of 5.14%.
